ChEMBL document CHEMBL1961873, “Compounds: GSK PKIS; Assays: Nanosyn kinase panel” (2012)

Legend:
[1] = target: T1, Inhibitor of nuclear factor kappa-B kinase subunit epsilon (Homo sapiens) (UniProt Q14164); conditions: at 1 µM;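 further: reported values are averaged percent inhibition figures against human IKKε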
T1 sequence (whole entry): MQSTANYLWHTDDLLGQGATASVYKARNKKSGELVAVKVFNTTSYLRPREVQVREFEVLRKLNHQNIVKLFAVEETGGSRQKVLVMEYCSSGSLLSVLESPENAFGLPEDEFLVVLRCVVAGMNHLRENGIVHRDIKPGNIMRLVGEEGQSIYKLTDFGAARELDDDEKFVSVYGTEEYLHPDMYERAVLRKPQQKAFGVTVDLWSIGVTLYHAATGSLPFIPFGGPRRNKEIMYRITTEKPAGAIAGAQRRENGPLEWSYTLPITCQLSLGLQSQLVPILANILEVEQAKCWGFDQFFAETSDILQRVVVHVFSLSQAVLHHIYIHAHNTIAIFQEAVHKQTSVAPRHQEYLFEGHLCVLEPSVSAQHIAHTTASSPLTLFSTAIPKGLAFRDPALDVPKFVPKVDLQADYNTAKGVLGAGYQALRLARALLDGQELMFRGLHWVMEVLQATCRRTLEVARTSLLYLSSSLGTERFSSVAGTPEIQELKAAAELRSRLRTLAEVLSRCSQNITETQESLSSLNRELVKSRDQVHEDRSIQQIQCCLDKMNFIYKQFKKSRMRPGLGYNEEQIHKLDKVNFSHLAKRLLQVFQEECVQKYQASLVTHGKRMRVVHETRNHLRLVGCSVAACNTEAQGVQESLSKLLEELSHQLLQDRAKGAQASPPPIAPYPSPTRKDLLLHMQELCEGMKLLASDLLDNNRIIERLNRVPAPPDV

[2] = target: T2, Serine/threonine-protein kinase Nek1 (Homo sapiens) (UniProt Q96PY6); conditions: at 0.1 µM
T2 sequence (whole entry): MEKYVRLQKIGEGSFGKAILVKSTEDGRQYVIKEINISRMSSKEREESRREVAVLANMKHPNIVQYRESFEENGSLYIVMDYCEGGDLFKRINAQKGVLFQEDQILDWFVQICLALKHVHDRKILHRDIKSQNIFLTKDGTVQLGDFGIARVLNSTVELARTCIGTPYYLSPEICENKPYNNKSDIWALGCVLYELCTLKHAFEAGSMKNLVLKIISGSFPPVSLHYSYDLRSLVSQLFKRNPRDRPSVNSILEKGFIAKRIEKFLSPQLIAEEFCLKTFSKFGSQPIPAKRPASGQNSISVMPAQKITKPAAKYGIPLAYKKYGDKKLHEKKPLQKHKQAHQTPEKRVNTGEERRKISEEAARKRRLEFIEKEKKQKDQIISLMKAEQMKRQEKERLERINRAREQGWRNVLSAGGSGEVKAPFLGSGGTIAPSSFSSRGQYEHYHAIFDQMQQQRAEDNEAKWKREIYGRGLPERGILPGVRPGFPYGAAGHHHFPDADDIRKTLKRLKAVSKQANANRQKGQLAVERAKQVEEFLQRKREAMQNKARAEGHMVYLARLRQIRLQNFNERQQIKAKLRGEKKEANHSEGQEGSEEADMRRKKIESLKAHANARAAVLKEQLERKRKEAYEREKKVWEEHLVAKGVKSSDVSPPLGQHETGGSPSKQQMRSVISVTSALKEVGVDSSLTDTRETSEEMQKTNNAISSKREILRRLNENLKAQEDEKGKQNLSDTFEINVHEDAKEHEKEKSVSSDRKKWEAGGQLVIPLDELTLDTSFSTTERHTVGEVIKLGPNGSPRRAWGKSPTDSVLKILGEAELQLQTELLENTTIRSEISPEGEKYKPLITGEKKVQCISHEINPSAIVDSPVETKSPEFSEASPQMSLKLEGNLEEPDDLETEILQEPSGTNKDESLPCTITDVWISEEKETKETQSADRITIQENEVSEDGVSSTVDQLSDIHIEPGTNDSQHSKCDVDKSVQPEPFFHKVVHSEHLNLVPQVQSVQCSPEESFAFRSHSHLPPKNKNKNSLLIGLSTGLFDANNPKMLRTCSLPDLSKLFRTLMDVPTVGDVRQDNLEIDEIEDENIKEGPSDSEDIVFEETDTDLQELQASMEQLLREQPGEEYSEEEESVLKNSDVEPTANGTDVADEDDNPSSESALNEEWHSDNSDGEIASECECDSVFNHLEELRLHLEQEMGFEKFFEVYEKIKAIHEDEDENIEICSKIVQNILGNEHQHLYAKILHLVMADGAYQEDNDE

[3] = target: T2, Serine/threonine-protein kinase Nek1 (Homo sapiens); conditions: at 1 µM
[4] = target: T3, Serine/threonine-protein kinase Nek2 (Homo sapiens) (UniProt P51955); conditions: at 0.1 µM
T3 sequence (whole entry): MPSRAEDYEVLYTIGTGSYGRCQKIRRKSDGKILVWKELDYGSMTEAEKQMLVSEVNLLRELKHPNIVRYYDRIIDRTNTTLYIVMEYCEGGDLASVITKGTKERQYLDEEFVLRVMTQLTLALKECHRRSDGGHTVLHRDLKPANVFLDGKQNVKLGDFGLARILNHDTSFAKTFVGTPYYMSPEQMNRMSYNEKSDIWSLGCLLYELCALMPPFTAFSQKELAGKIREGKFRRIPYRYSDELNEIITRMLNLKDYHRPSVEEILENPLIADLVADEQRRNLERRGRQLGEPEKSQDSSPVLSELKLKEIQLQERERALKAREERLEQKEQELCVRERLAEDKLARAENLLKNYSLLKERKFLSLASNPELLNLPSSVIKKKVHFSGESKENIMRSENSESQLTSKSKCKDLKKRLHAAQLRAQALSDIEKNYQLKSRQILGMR

[5] = target: T3, Serine/threonine-protein kinase Nek2 (Homo sapiens); conditions: at 1 µM
[6] = target: Serine/threonine-protein kinase Nek6 (Homo sapiens) (UniProt Q9HC98); conditions: at 0.1 µM
Chain of Serine/threonine-protein kinase Nek6 (Homo sapiens) (Q9HC98 whole entry): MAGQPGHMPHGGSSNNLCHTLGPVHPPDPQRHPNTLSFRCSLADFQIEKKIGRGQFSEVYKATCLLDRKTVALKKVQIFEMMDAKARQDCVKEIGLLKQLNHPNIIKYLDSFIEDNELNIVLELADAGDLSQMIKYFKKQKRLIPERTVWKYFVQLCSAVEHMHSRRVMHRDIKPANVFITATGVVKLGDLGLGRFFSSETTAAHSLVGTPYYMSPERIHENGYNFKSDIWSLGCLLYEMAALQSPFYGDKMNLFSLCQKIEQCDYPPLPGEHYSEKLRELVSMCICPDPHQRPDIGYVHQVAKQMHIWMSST

[7] = target: Serine/threonine-protein kinase Nek6 (Homo sapiens) (UniProt Q9HC98); conditions: at 1 µM
[8] = target: Serine/threonine-protein kinase Nek7 (Homo sapiens) (UniProt Q8TDX7); conditions: at 0.1 µM
Chain of Serine/threonine-protein kinase Nek7 (Homo sapiens) (Q8TDX7 whole entry, looked up): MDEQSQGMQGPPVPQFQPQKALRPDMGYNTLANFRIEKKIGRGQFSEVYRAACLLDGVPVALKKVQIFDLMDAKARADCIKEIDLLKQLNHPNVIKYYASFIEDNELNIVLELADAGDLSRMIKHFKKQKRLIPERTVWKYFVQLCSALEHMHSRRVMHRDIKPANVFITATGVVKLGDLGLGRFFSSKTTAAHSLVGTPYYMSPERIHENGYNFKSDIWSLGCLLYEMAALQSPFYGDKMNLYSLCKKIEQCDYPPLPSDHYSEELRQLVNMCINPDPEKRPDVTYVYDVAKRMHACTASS

[9] = target: Serine/threonine-protein kinase Nek7 (Homo sapiens) (UniProt Q8TDX7); conditions: at 1 µM
[10] = target: T4, Serine/threonine-protein kinase Nek9 (Homo sapiens) (UniProt Q8TD19); conditions: at 0.1 µM
T4 sequence (whole entry): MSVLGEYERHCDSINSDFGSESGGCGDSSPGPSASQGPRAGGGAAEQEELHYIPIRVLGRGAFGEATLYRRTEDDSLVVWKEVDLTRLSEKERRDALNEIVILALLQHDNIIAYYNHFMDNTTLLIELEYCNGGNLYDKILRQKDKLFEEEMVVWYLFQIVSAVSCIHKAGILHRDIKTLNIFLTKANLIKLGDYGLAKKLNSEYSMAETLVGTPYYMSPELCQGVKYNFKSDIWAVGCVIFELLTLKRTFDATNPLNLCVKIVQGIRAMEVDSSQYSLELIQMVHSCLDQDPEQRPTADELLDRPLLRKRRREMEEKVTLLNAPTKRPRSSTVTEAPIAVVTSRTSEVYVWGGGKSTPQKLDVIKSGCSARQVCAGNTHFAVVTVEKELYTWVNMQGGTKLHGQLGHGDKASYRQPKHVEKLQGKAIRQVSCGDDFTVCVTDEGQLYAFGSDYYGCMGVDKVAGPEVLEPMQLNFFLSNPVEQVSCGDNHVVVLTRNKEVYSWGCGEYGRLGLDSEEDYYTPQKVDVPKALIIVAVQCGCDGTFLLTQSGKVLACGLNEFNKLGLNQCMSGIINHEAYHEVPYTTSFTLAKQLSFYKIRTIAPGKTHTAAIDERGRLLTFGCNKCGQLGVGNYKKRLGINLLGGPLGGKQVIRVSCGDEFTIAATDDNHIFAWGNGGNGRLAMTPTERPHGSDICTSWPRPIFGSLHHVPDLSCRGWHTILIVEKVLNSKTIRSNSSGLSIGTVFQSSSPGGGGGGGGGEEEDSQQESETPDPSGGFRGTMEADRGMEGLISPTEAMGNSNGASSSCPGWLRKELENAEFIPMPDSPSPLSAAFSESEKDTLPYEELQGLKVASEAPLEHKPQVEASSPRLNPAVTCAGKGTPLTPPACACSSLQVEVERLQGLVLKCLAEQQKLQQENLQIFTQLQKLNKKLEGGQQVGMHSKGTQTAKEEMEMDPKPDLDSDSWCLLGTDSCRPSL

[11] = target: T4, Serine/threonine-protein kinase Nek9 (Homo sapiens); conditions: at 1 µM
[12] = target: Serine/threonine-protein kinase PLK1 (Homo sapiens) (UniProt P53350); conditions: at 0.1 µM
Chain of Serine/threonine-protein kinase PLK1 (Homo sapiens) (P53350 whole entry): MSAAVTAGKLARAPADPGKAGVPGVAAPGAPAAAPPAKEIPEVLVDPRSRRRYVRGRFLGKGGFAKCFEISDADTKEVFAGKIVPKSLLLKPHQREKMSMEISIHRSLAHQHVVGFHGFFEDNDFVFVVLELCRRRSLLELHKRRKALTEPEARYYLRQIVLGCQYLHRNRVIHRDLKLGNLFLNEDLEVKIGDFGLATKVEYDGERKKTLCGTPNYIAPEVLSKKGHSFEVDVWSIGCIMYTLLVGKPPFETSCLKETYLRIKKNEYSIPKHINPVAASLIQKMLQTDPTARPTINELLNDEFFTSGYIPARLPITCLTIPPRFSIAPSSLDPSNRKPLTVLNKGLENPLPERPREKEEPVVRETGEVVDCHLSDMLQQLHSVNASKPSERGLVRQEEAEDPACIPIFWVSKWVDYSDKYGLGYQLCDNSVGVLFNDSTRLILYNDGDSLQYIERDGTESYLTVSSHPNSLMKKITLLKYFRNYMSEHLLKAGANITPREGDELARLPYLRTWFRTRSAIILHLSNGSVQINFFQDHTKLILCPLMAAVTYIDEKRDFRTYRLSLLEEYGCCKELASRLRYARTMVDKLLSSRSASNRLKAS

[13] = target: Serine/threonine-protein kinase PLK1 (Homo sapiens) (UniProt P53350); conditions: at 1 µM
[14] = target: T5, Dual specificity protein kinase TTK (Homo sapiens) (UniProt P33981); conditions: at 0.1 µM
T5 sequence (whole entry): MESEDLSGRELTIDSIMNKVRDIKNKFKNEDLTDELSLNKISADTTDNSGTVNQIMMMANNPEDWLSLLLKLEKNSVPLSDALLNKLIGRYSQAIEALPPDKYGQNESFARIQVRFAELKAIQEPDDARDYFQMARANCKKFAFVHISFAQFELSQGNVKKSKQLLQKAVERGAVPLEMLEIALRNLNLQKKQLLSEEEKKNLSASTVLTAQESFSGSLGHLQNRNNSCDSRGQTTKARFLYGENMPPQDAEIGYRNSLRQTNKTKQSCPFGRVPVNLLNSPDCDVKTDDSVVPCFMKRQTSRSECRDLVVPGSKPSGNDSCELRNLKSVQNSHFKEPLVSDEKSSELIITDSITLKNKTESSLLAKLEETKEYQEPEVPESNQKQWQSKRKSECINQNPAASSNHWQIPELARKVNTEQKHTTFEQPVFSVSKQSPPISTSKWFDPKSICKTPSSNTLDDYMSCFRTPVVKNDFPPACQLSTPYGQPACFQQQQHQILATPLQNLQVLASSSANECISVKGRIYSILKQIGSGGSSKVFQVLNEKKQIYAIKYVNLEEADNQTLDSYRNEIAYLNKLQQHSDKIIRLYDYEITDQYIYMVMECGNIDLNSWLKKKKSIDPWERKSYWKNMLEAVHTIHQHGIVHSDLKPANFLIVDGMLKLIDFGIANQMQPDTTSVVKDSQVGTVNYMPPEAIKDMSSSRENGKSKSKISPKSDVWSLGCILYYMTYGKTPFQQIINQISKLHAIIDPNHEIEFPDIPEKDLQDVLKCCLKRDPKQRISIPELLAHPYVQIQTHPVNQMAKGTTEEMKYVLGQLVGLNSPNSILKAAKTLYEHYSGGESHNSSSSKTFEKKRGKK

[15] = test system: T6, Receptor-type tyrosine-protein kinase FLT3 (Homo sapiens), P36888 [D835Y]; conditions: at 1 µM
T6 sequence (whole entry): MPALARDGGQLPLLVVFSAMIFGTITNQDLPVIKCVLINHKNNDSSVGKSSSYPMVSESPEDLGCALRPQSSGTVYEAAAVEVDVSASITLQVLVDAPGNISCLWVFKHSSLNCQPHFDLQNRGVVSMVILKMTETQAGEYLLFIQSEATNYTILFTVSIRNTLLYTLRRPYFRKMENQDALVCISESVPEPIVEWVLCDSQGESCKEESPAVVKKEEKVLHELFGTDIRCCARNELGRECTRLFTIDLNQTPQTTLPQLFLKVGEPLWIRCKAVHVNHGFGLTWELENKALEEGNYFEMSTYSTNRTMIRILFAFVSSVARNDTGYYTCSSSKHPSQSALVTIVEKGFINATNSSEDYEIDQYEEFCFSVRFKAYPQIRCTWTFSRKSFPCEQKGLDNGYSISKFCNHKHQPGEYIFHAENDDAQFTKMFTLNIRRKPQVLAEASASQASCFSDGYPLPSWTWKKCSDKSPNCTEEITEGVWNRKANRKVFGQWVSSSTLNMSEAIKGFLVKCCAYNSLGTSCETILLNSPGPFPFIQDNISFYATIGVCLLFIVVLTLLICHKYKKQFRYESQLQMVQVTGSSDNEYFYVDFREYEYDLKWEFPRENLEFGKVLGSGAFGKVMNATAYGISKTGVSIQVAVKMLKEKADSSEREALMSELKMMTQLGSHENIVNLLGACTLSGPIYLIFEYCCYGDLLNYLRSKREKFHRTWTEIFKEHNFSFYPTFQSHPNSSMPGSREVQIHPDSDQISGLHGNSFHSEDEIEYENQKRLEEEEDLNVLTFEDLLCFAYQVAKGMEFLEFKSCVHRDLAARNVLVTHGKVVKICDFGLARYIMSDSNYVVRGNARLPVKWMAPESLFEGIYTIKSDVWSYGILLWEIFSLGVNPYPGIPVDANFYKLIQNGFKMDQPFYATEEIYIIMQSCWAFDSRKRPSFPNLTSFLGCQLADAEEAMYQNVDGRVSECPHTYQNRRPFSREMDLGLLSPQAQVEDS

[16] = target: Vascular endothelial growth factor receptor 3 (Homo sapiens) (UniProt P35916); conditions: at 0.1 µM
Chain of Vascular endothelial growth factor receptor 3 (Homo sapiens) (P35916 whole entry): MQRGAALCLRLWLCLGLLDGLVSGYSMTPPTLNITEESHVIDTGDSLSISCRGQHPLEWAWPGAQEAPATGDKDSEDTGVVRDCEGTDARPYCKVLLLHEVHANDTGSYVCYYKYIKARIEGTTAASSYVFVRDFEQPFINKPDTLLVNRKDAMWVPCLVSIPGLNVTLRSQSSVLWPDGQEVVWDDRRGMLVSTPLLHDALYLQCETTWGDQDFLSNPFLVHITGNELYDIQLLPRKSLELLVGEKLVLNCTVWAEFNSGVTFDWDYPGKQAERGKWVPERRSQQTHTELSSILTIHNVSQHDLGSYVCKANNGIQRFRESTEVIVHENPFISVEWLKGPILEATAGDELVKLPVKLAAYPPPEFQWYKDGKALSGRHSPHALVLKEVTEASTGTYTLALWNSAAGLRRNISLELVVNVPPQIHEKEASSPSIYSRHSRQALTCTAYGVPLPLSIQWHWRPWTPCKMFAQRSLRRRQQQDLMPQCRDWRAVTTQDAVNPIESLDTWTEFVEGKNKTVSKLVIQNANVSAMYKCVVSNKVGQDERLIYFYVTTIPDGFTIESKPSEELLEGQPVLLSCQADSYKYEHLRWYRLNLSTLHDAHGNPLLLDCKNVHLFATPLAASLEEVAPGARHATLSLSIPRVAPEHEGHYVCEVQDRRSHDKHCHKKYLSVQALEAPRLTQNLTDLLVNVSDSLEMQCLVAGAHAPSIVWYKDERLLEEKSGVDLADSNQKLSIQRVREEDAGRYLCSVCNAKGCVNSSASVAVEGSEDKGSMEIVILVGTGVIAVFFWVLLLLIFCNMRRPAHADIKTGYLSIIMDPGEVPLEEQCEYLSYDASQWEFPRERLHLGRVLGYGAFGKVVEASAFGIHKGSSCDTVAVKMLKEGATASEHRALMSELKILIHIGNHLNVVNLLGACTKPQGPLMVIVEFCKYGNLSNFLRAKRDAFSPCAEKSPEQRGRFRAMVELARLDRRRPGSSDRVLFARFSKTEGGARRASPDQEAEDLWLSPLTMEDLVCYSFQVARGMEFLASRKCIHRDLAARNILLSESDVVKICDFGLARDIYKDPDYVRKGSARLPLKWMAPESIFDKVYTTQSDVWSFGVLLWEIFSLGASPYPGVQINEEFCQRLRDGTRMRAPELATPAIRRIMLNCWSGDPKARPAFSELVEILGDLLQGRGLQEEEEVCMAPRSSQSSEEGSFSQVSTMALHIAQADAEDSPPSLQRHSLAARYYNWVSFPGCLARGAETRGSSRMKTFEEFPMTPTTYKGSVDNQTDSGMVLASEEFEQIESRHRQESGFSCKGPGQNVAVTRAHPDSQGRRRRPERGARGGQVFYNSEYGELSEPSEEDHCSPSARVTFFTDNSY

[17] = target: Vascular endothelial growth factor receptor 3 (Homo sapiens) (UniProt P35916); conditions: at 1 µM
[18] = target: Macrophage colony-stimulating factor 1 receptor (Homo sapiens) (UniProt P07333); conditions: at 0.1 µM
Chain of Macrophage colony-stimulating factor 1 receptor (Homo sapiens) (P07333 whole entry): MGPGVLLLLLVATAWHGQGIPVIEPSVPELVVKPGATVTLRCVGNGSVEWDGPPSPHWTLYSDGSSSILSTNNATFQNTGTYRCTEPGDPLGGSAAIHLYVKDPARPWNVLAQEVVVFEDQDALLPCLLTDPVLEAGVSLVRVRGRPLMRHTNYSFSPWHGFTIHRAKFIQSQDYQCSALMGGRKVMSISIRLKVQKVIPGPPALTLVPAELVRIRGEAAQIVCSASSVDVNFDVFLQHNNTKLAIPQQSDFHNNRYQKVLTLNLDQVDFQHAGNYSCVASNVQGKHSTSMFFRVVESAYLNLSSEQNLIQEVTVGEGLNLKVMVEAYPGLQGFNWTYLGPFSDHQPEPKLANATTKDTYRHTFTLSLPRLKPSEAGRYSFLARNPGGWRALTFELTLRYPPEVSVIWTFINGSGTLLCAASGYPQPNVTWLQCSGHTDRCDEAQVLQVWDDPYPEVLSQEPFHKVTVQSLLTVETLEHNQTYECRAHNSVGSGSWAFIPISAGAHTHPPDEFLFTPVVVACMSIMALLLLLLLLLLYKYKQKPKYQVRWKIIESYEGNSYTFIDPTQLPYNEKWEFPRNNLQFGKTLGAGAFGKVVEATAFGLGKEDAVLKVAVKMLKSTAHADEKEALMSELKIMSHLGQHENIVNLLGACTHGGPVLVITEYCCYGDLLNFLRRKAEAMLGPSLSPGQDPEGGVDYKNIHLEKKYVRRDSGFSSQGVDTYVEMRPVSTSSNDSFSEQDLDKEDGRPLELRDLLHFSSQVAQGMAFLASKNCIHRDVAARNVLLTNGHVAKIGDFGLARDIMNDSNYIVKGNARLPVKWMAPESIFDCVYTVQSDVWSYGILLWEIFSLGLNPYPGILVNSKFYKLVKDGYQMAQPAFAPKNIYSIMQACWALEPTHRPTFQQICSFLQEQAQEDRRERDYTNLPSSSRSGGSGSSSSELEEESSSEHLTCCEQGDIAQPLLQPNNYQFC

[19] = target: Macrophage colony-stimulating factor 1 receptor (Homo sapiens) (UniProt P07333); conditions: at 1 µM
[20] = target: Tyrosine-protein kinase Fyn (Homo sapiens) (UniProt P06241); conditions: at 0.1 µM
Chain of Tyrosine-protein kinase Fyn (Homo sapiens) (P06241 2-537 limits assumed): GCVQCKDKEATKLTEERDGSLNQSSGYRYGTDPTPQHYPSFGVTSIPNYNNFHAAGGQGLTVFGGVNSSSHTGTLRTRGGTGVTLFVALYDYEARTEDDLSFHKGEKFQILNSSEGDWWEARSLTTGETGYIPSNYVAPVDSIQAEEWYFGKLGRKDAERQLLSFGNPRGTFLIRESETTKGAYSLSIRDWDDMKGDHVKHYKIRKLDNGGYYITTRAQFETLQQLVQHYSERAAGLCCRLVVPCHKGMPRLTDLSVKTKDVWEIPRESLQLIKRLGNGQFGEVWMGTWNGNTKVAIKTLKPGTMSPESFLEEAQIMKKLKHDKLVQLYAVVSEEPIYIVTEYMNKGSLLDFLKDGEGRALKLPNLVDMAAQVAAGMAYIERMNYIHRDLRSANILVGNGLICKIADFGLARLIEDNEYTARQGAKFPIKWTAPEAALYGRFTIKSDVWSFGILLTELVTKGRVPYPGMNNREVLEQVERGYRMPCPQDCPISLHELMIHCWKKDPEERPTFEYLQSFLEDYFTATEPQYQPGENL

Compound	inhibition [1] [%]	inhibition [2] [%]	inhibition [3] [%]	inhibition [4] [%]	inhibition [5] [%]	inhibition [6] [%]	inhibition [7] [%]	inhibition [8] [%]	inhibition [9] [%]	inhibition [10] [%]	inhibition [11] [%]	inhibition [12] [%]	inhibition [13] [%]	inhibition [14] [%]	inhibition [15] [%]	inhibition [16] [%]	inhibition [17] [%]	inhibition [18] [%]	inhibition [19] [%]	inhibition [20] [%]
O=C1Nc2ccccc2/C1=C1\CCc2cc(O)ccc21	20.3	3.11	4.37	7.09	5.47	1.9	1.99	5.62	4.31	8.42	8.07	4.12	4.17	12.1	70.6	7.22	24.6	17.3	59.6	5.55
N#Cc1ccc2c(-c3ccnc(NC4CC4)n3)c(-c3ccc(F)cc3)nn2c1	3.7	0.87	2.03	2.22	1.83	1.63	1.52	1.73	2.38	3.27	4.02	2.66	0.98	2.64	4.7	-1.37	4.18	-2.75	4.65	-0.41
Cc1ccc(-c2cc3c(NC(=O)C4CC4)ncnc3o2)cc1	6.07	1.85	3.91	4.58	4.89	3.4	0.29	3.17	3.35	3.07	4.87	3.28	2.79	6.01	3.4	3.84	9.25	20.6	66.9	6.5
